# Measurements from PubChem BioAssay AID588397 (National Center for Advancing Translational Sciences (NCATS), 2011).
# “And” between values parts separate entries of the source, which are not always exact repeats. Identical values can stand only once. The campaign covered roughly 1,300 compounds. About 1,000 (77%) were called active. Another 7% or so got no clear call; they are omitted. The set was probably picked from earlier hits. Some of the results follow. Values without a mark were called inactive. The call rests on the fitted dose curve; in most records, active means well fitted inhibition curve with a large enough effect; inconclusive means small, poorly fitted or top-dose-only effect; inactive means no such curve, though single readings can be large or run the other way.
# Assay: qHTS of small molecules that selectively kill Giardia lamblia: Hit Validation.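 Further: viability measured as ATP content by luminescence so killing lowers signal; nearly all actives have a fitted effect of over 65% in size.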
# Conditions: Giardia lamblia trophozoite viability, dose-response; series mostly up to 38.3 µM; activity change, negative = killing: at the top concentration
# Outline: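 Trophozoite viability was measured as ATP-dependent luminescence, read 15-30 min after reagent addition. Before that, parasites at 100 cells/well were exposed to compounds for 48 h, anaerobically, at 37 deg C.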
# On the % scale 0 is the no-effect control and ±100 the full control effect; potency means the concentration at half of the fitted maximal effect.
SMILES,"activity change, negative = killing",Potency
CC(=O)c1c(C)n([O-])c2ccccc2[n+]1=O,–,0.65 µM (active)
CC1=C(C(=O)Nc2ccc(CC(=O)NCc3ccc(OC(C)C)cc3)cc2)SCCO1,–,4.1 µM (active)
CCOC(=O)C1=C(C)N=c2s/c(=C/c3cccc([N+](=O)[O-])c3O)c(=O)n2C1c1ccc(OC)cc1OC (stereo not drawn),–,1.83 µM (active)
CC(C)N1CCc2c(sc(NC(=O)c3cc4cc([N+](=O)[O-])ccc4s3)c2C(N)=O)C1,–,2.59 µM (active)
O=C1c2ccccc2C(=O)C1c1ccncc1,–,7.29 µM (active)
Clc1ccc2c(N/N=C/c3ccccc3Br)ccnc2c1,–,1.63 µM (active)
O=[n+]1c2c(n([O-])c3cc(Br)ccc31)CCCC2,–,2.31 µM (active)
CC1=NN(c2nc3ccccc3[nH]2)C(=O)/C1=C/N(C)C,–,3.65 µM (active)
COc1ccc(C2CC(c3ccccc3)Nc3ncnn32)cc1 (stereo not drawn),-23.7%,–
O=S1(=O)[C@H]2C[C@@H]3C=C[C@@]2(CN1Cc1cccc(F)c1)O3,-10.8%,–
O=[N+]([O-])c1ncc(Br)cc1Nc1ccccc1,–,0.516 µM (active)
Cc1ccc(CN=c2c([N+](=O)[O-])nn(-c3ccc(Cl)cc3)n2O)cc1,–,7.29 µM (active)
CCOCCOc1nc2c(c(=O)n(C)c(=O)n2C)n1Cc1ccc(C)cc1,-13.5%,–
O=C(CSc1nnc(NC(=O)c2ccccc2)s1)NCc1ccco1,–,4.6 µM (active)
O=[N+]([O-])c1nn(-c2ccc3c(c2)OCCO3)n(O)c1=NCCC1=CCCCC1,–,1.63 µM (active)
CSC1SCC2C(=O)N(C)C(C(C)C)C(=O)OCC(NC(=O)c3cnc4ccccc4n3)C(=O)NC(C)C(=O)N(C)C1C(=O)N(C)C(C(C)C)C(=O)OCC(NC(=O)c1cnc3ccccc3n1)C(=O)NC(C)C(=O)N2C (stereo not drawn),–,0.206 µM (active)
O=C(Nc1ccc(N2CCN(C(=O)c3ccc(Cl)cc3)CC2)cc1)c1ccc([N+](=O)[O-])o1,–,0.579 µM (active)
Cc1cccc(CCN=c2c([N+](=O)[O-])nn(-c3ccccc3)n2O)c1,–,2.9 µM (active)
Cc1ccc(-n2c(C)cc(C(=O)COc3cccnc3[N+](=O)[O-])c2C)cc1,–,0.516 µM (active)
COc1cccc(/C=C2\Oc3ccc(O)cc3C2=O)c1O,–,3.26 µM (active)
CC(=O)Nc1ccc(/C=C/c2noc(-c3ccccc3O)n2)cc1,-11.3%,–
CCC(C(=O)N1CCOCC1)n1nc(C)n2c(cc3cc(C)ccc32)c1=O (stereo not drawn),2.43%,–
Cc1nnc(SCc2ccc([N+](=O)[O-])cc2)[nH]c1=O,–,2.31 µM (active)
CC(NC(=O)c1ccc([N+](=O)[O-])o1)C1CC2CCC1C2 (stereo not drawn),–,1.45 µM (active)
Cc1c(NC2(C#N)CCCC2)c(=O)n(-c2ccccc2)n1C,-13.8%,–
COc1cc2nc(N3CCN(C)CC3)nc(NC(C)C)c2cc1OC,–,0.918 µM (active)
Cc1cnc([N+](=O)[O-])n1CCOC(=O)NC(=O)c1cccc(F)c1,–,0.65 µM (active)

SMILES,"activity change, negative = killing",Potency
c1ccc(-c2nc(-c3cnc4ccccc4n3)cs2)cc1,–,5.79 µM (active)
CCOC(=O)c1nc(C(=O)NCc2ccc(C)cc2)nc2ccccc12,–,7.29 µM (active)
C=Cc1ccc(CN2CCCN(Cc3ccc(F)cc3)S2(=O)=O)cc1,-17.9%,–
O=[N+]([O-])c1ccc(-c2ccn[nH]2)o1,–,0.0516 µM (active)
O=C(Cc1ccc(Cl)cc1)Nc1ncc([N+](=O)[O-])s1,–,0.818 µM (active)
O=[N+]([O-])c1nn(-c2ccc3c(c2)OCCO3)n(O)c1=NC1CCCCC1,–,3.26 µM (active)
CN(C)C(=O)C[n+]1ccc(C(N)=O)cc1,-26.8%,–
Cc1ccc(-c2[nH][nH]c(=O)c(=O)c2N=Nc2ccccc2)cc1,–,1.3 µM (active)
CS(=O)(=O)N1CCN(c2ccc(NC(=O)c3ccc([N+](=O)[O-])o3)cc2)CC1,–,0.579 µM (active)
O=C(Nc1cccc2ccccc12)c1ccc([N+](=O)[O-])s1,–,2.05 µM (active)
CCOC(=O)C1=C(C)N=c2s/c(=C\c3ccc(O)c([N+](=O)[O-])c3)c(=O)n2C1c1ccccc1OC (stereo not drawn),–,2.05 µM (active)
Nc1ccc[n+](CC(=O)c2ccc(F)cc2)c1,–,2.31 µM (active)
O=C(Nc1cccnc1)c1ccc([N+](=O)[O-])s1,–,2.05 µM (active)
O=[N+]([O-])c1ccc(/C=[N+](\[O-])[C@@H]2CCCC[C@@H]2/[N+]([O-])=C/c2ccc([N+](=O)[O-])o2)o1,–,0.65 µM (active)
Cc1[nH]n(S(=O)(=O)c2ccccc2)c(=O)c1N=Nc1cccc(Cl)c1,–,4.6 µM (active)
CCN(CC)CC(=O)Nc1c(C)cccc1C,2.88%,–
Cn1c(=O)c(=O)n(C)c2cc([N+](=O)[O-])c(N3CCOCC3)cc21,–,4.1 µM (active)
O=C(Nc1ccccc1N1CCOCC1)c1ccc([N+](=O)[O-])s1,–,2.05 µM (active)
COc1ccc(C(=O)c2c3ccc(C(F)(F)F)cc3[n+]([O-])n2CCCN)cc1,–,1.3 µM (active)
CCOc1ccc(-c2cc(C(=O)N3CCN(c4ccccn4)CC3)c3ccccc3n2)cc1,–,1.63 µM (active) and 1.45 µM (active) and 3.26 µM (active)
CCn1cnc2c([N+](=O)[O-])c(NS(=O)(=O)c3ccc(C)cc3)ccc21,–,0.206 µM (active)
O=[N+]([O-])c1nn(-c2ccccc2)n(O)c1=NC1CCN(Cc2ccccc2)CC1,–,0.365 µM (active)
Cc1ncc([N+](=O)[O-])n1CCOC(=O)NC(NCc1ccccc1)C(Cl)(Cl)Cl (stereo not drawn),–,0.206 µM (active)
Cc1ncc([N+](=O)[O-])n1CCOC(=O)c1ccc(Br)cc1,–,1.16 µM (active)
CC(=O)c1c(COC(=O)c2ccc(F)cc2)nc2ccccc2[n+]1[O-],–,6.5 µM (active)
NC(=O)CCn1c(C(=O)c2cccc([N+](=O)[O-])c2)c2ccccc2[n+]1[O-],–,4.1 µM (active)
